# Results from the supplement of paper PMC13380429.
# Experiments:
# [1] = test system: Vero E6 infected with SARS-CoV-2; assay: morphology score (similarity to uninfected cells); higher = more like uninfected cells; settings: 24 h
# [2] = test system: Vero E6 infected with SARS-CoV-2; assay: SARS-CoV-2 infection rate relative to infected DMSO; higher = more infection, active = 60 or less; settings: 24 h
structure (smiles),measurement,setting,value
C/C(=C\C(=O)Nc1ccccc1C(=O)O)c1ccc2ccccc2c1 (10 µM),morphology score,[1],0.23
same,SARS-CoV-2 infection rate,[2],103% (inactive)
Cc1cc(/C=C2\SC(=O)N(c3ccccc3)C2=O)c(C)n1-c1cccnc1 (10 µM),morphology score,[1],-0.171
same,SARS-CoV-2 infection rate,[2],102% (inactive)
CN(c1ccccc1CNc1nc(Nc2ccc3c(c2)CC(=O)N3)ncc1C(F)(F)F)S(C)(=O)=O (10 µM),morphology score,[1],0.0447
same,SARS-CoV-2 infection rate,[2],114% (inactive)
N.N.[Cl][Pt][Cl] [cisplatin] (10 µM),morphology score,[1],0.0556
same,SARS-CoV-2 infection rate,[2],111% (inactive)
CN(C)CCOC(C)(c1ccccc1)c1ccccn1 (centres undefined) [doxylamine] (10 µM),morphology score,[1],0.112
same,SARS-CoV-2 infection rate,[2],96% (inactive)
O=C(Cc1ccc(Cl)c(Cl)c1)N1CCCC[C@@H]1CN1CCCC1 (10 µM),morphology score,[1],0.168
same,SARS-CoV-2 infection rate,[2],91.5% (inactive)
CCn1c2ccccc2c2cc(CNC)ccc21 (10 µM),morphology score,[1],0.514
same,SARS-CoV-2 infection rate,[2],56% (active)
CN(C)CCCNC(=O)c1ccc(-c2cc(O)c3ncccc3c2)cc1 (0.833333 µM),morphology score,[1],-0.00508
same,SARS-CoV-2 infection rate,[2],108% (inactive)
N#Cc1cccc(-c2c[nH]c3ncnc(N4CCOCC4)c23)c1 (10 µM),morphology score,[1],0.304
same,SARS-CoV-2 infection rate,[2],108% (inactive)
O=C(O)c1cc(/N=N/c2ccc(S(=O)(=O)Nc3ccccn3)cc2)ccc1O [sulfasalazine] (10 µM),morphology score,[1],0.0447
same,SARS-CoV-2 infection rate,[2],105% (inactive)
CN(C)CCCn1cc(C2=C(c3c[nH]c4ccccc34)C(=O)NC2=O)c2ccccc21 (0.833333 µM),morphology score,[1],-0.0102
same,SARS-CoV-2 infection rate,[2],104% (inactive)
Cc1nc[nH]c1CCN [4-methylhistamine] (10 µM),morphology score,[1],0.105
same,SARS-CoV-2 infection rate,[2],99.5% (inactive)
